# Data: PubChem BioAssay (NCATS)
# Unmarked numbers belong to inactive results. Results filed as inconclusive are left out. Where a call stands in place of a potency, no number is given. The source made the active and inactive calls. Unless noted, the call rests on the fitted dose curve; in most records, active means well fitted curve in the direction sought with a large enough effect; inconclusive means small, poorly fitted or top-dose-only effect, or another doubt; inactive means no such curve, though single readings can be large; an effect the other way counts as inactive or inconclusive.
# Assays:
# [1] = qHTS Assay for Identification of Small Molecule Agonists for Thrombopoietin (TPO) Signaling Pathway (AID 917)
# Summary of the method: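 Human TPO receptor–transfected Ba/F3 cells (murine, IL-3-dependent) in IL-3-deficient medium; compounds plus TPO at EC50, 26 pM final; 24 hrs, 37 C; GpIIb-luciferase luminescence after 10 min RT detection.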
# [2] = Cell Viability - LYMP2-001 (AID 921);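 further: cells exposed to compound for 24 h at 37 °C; nearly all actives have a fitted effect of over 70% in size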; further: potency means the concentration at half of the fitted maximal effect
# Summary of the method: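 A lymphoblastoid cell line of human origin was treated with library compounds across a concentration series for 24 hours, and viable cell number was estimated from ATP-driven luciferase light output. Hill modeling gave AC50.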
# [3] = Confirmation and Secondary Assay for Modulators of Hemoglobin Beta Chain Splicing at IVS2 705 locus (AID 930);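 further: HeLa cells stably expressing the EGFP-705 splicing reporter; series mostly up to about 46 µM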
# Summary of the method: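 HeLa cells stably carrying EGFP interrupted by mutant beta-globin IVS2-705 intron (CMV-driven) were seeded at 500 cells/well, treated next day with compound for 2 days at 37C; corrected splicing restores EGFP, read as total peak GFP intensity per well.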
# [4] = biological target: Pyruvate kinase (Leishmania mexicana) (UniProt Q27686); assay: qHTS Validation Assay for Inhibitors of Leishmania Mexicana Pyruvate Kinase (AID 945); further: potency means the concentration at half of the fitted maximal effect
# Pyruvate kinase (Leishmania mexicana), sequence (Q27686 2-499 E452W): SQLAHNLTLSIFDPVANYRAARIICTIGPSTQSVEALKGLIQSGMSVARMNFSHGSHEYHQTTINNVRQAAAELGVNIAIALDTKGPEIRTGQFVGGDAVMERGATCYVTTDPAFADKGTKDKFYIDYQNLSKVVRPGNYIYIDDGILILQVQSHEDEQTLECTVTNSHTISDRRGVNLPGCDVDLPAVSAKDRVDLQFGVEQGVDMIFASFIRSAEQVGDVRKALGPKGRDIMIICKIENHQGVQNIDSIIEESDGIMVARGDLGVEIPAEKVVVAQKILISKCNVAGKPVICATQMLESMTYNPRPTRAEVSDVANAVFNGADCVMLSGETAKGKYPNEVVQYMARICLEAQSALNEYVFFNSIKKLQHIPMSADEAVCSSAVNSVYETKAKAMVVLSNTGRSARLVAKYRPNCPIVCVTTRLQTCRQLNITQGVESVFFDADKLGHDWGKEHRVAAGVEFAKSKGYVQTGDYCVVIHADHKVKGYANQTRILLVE
# Summary of the method: (§1)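 LmPYK E451W 0.2 nM; 0.5 mM PEP, 0.1 mM ADP, 7 mM MgCl2, 50 mM KCl, imidazole pH 7.2, 0.01% Tween 20, 0.05% BSA; 1 h RT; PKLight luminescence; DMSO-normalized.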
# [5] = Cell Viability - LYMP1-002 - Assay at 16 hr (AID 948); further: potency means the concentration at half of the fitted maximal effect
# Summary of the method: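 In this qHTS, lymphoblastoid LYMP1-002 cells (human) receive compounds for 16 hr at 37 C. Viability is taken from CellTiter-Glo ATP luminescence, and AC50 derives from standard Hill fits.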
# [6] = biological target: Pyruvate kinase PKM (Homo sapiens) (UniProt P14618); assay: qHTS Assay for Activators of Human Muscle Pyruvate Kinase (AID 954; active means well fitted curve in the direction sought with a large enough effect, not every such curve was filed as active)
# Pyruvate kinase PKM (Homo sapiens), sequence (P14618 whole entry, looked up): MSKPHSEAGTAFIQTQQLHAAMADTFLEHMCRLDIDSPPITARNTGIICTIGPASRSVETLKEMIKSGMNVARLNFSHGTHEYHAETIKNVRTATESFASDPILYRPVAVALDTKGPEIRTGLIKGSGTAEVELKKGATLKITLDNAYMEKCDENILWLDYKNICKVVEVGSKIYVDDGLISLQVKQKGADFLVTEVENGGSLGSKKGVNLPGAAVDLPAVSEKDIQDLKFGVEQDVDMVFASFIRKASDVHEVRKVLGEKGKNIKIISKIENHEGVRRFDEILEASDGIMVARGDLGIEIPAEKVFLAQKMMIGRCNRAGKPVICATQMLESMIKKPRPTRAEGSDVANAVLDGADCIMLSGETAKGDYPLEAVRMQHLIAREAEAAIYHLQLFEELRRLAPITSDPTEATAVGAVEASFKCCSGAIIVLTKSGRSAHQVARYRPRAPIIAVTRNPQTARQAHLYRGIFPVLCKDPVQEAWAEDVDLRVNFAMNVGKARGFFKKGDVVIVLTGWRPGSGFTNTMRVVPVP
# Summary of the method: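 PKM2, human, >95% pure, 0.1 nM; PEP 0.5 mM (Km), ADP 0.1 mM; 50 mM imidazole pH 7.2, 50 mM KCl, 0.01% Tween 20, 0.05% BSA; 1 h RT; luciferase luminescence readout.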
# [7] = MultiTox-Fluor Cytotoxicity Assay - LYMP1-002 - Live Cells (AID 955);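 further: cells exposed to compound for 16 hours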; further: potency means the concentration at half of the fitted maximal effect
# Summary of the method: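 In this qHTS viability format, lymphoblastoid cells (LYMP1-002, human) received compound for 16 hr at 37 C. Fluorogenic GF-AFC cleavage by viable cells was detected at 405/510 nm after 1 h at room temperature.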
# [8] = MultiTox-Fluor Cytotoxicity Assay - LYMP1-003 - Dead Cells (AID 961); further: nearly all actives have a fitted effect of over 70% in size
# Summary of the method: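 LYMP1-003 lymphoblastoid, 2500 cells/well, 5 hr settle then 16 hr cpd at 37 C; MultiTox-Fluor reagent 60 min RT; Ex/Em 485/520 dead-cell signal; norm. DMSO = 0%, 15 uM tetraoctylammonium bromide = 100%; Hill AC50.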
# [9] = MultiTox-Fluor Cytotoxicity Assay - LYMP1-003 - Live Cells (AID 962);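 further: cells exposed to compound for 16 hours at 37 °C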; further: potency means the concentration at half of the fitted maximal effect
# Summary of the method: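 Human lymphoblastoid line LYMP1-003 in complete culture medium, treated 16 hr with titrated compounds. Viable cells quantified via cell-permeant GF-AFC substrate fluorescence; AC50 derived by Hill fitting.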
# [10] = Cell Viability - LYMP1-003 - Assay at 24 hr (AID 963); further: potency means the concentration at half of the fitted maximal effect
# Summary of the method: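 The lymphoblastoid line was treated with titrated compounds for 24 hours, and viable cell number estimated from luciferase-based ATP luminescence.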
# [11] = Cell Viability - LYMP1-003 - Assay at 40 hr (AID 964); further: nearly all actives have a fitted effect of over 60% in size; further: potency means the concentration at half of the fitted maximal effect
# Summary of the method: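 Acute toxicity is scored as a concentration-dependent loss of intracellular ATP in LYMP1-003 cells (2500/well, complete medium) after 40 hr at 37 C, measured by CellTiter-Glo luminescence; AC50 values derive from standard Hill modelling.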
# [12] = biological target: Muscarinic acetylcholine receptor M1 (Rattus norvegicus) (UniProt P08482); assay: qHTS Assay for Antagonists of Acetylcholine Muscarinic M1 Receptor: Kinetic Measurement of Intracellular Calcium Response (AID 943);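 further: Fluo-4 calcium signal as peak divided by basal fluorescence over 4 min; series mostly up to about 35 µM; nearly all actives have a fitted effect of over 75% in size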
# Muscarinic acetylcholine receptor M1 (Rattus norvegicus), sequence (P08482 whole entry, looked up): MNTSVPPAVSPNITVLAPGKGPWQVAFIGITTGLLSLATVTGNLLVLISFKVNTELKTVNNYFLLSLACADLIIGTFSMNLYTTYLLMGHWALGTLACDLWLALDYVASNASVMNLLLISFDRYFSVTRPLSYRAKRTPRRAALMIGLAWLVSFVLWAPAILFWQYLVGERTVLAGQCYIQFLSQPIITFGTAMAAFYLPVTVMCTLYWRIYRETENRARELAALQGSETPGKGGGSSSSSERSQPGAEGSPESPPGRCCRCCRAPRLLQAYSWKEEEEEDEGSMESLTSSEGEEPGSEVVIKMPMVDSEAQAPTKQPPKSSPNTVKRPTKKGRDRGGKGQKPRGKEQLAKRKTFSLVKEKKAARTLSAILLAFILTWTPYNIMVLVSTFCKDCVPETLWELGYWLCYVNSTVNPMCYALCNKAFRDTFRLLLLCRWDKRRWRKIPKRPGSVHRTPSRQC
# Summary of the method: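 Quantitative HTS in CHO-M1 (rat receptor) cells: 10 min compound exposure ahead of 100 nM carbachol, Fluo-4 fluorescence followed 4 min, value expressed as peak-to-basal ratio.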
# [13] = MultiTox-Fluor Cytotoxicity Assay - LYMP1-001 - Live Cells (AID 947)
# [14] = MultiTox-Fluor Cytotoxicity Assay - LYMP1-002 - Dead Cells (AID 960); further: nearly all actives have a fitted effect of over 60% in size; further: potency means the concentration at half of the fitted maximal effect
# Summary of the method: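 Concentration-dependent increases in membrane-leaked protease activity are quantified in LYMP1-002 cells after 16 hr treatment; values are normalized against DMSO and tetraoctylammonium bromide (15 uM) controls and AC50 derived by Hill modeling.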
# [15] = biological target: Muscarinic acetylcholine receptor M1 (Rattus norvegicus) (UniProt P08482); assay: qHTS Assay for Antagonists of Acetylcholine Muscarinic M1 Receptor: Measurement of IP-One Response (AID 944); further: nearly all actives have a fitted effect of over 75% in size
# Summary of the method: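 Antagonism was measured as loss of carbachol-driven (EC80) IP1 accumulation in CHO cells carrying rat M1, using a homogeneous IP-One TR-FRET kit read at 620 and 665 nm.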
# [16] = biological target: Pyruvate kinase (Leishmania mexicana) (UniProt Q27686); assay: qHTS Validation Assay for Activators of Leishmania Mexicana Pyruvate Kinase (AID 959)
# Summary of the method: as §1
# [17] = qHTS Assay for Identification of Small Molecule Antagonists for Thrombopoietin (TPO) Signaling Pathway (AID 918); conditions: TPO-dependent cell signaling reporter, antagonist mode; further: potency means the concentration at half of the fitted maximal effect; nearly all actives have a fitted effect of over 60% in size
# Summary of the method: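 Antagonist mode at EC50 TPO (26 pM) in IL-3-free medium; murine Ba/F3 cells with human TPO receptor and GPIIb-promoter luciferase, 24 hrs at 37 C before luminescent detection.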
smiles,measurement,setting,value
O=C1NC(=O)C(c2ccccc2)(c2ccccc2)N1,Potency,[1],inactive
same,Potency,[2],inactive
same,outcome,[3],inactive
same,Potency,[4],inactive
same,Potency,[5],inactive
same,outcome,[6],inactive
same,Potency,[7],inactive
same,outcome,[8],inactive
same,Potency,[9],inactive
same,Potency,[10],inactive
same,Potency,[11],inactive
CC(=O)N[C@@H](CS)C(=O)O,outcome,[12],inactive
same,Potency,[4],inactive
same,outcome,[6],inactive
O=C(O)Cc1cccc2ccccc12,Potency,[2],inactive
same,outcome,[13],inactive
same,Potency,[5],inactive
same,Potency,[7],inactive
same,Potency,[14],inactive
same,outcome,[8],inactive
same,Potency,[9],inactive
same,Potency,[10],inactive
same,Potency,[11],inactive
O=c1cc(-c2ccc(O)cc2)oc2cc(O)cc(O)c12,Potency,[2],inactive
same,outcome,[12],inactive
same,outcome,[15],inactive
same,Potency,[4],12.6 µM (active)
same,outcome,[6],inactive
same,outcome,[16],inactive
same,Potency,[14],inactive
same,Potency,[9],inactive
same,Potency,[10],inactive
CC(=O)O[C@]1(C(C)=O)CC[C@H]2[C@@H]3C=C(Cl)C4=CC(=O)[C@@H]5C[C@@H]5[C@]4(C)[C@H]3CC[C@@]21C,Potency,[2],inactive
same,outcome,[13],inactive
same,Potency,[5],inactive
same,Potency,[7],inactive
same,Potency,[14],inactive
same,outcome,[8],inactive
same,Potency,[9],inactive
same,Potency,[10],inactive
same,Potency,[11],inactive
CN(C)CCC(c1ccccc1)c1ccccn1 (stereo unspecified),Potency,[2],inactive
same,outcome,[3],inactive
same,outcome,[13],inactive
same,Potency,[5],inactive
same,Potency,[7],inactive
same,Potency,[14],inactive
same,outcome,[8],inactive
same,Potency,[9],inactive
same,Potency,[10],inactive
same,Potency,[11],inactive
O=C(O)c1cc(O)c2c(c1)C(=O)c1cccc(O)c1C2=O,Potency,[2],inactive
same,outcome,[13],inactive
same,Potency,[5],inactive
same,Potency,[7],inactive
same,Potency,[14],inactive
same,outcome,[8],inactive
same,Potency,[9],inactive
same,Potency,[10],inactive
same,Potency,[11],inactive
O=c1cc(-c2ccccc2)oc2cc(O)cc(O)c12,outcome,[3],inactive
O=c1[nH]cnc2c1ncn2[C@H]1CC[C@@H](CO)O1,Potency,[2],inactive
same,outcome,[13],inactive
same,Potency,[5],inactive
same,Potency,[7],inactive
same,Potency,[14],inactive
same,outcome,[8],inactive
same,Potency,[9],inactive
same,Potency,[10],inactive
same,Potency,[11],inactive
O=c1c(-c2ccc(O)cc2)coc2cc(O)ccc12,Potency,[2],inactive
same,outcome,[3],inactive
same,outcome,[13],inactive
same,Potency,[5],inactive
same,outcome,[6],inactive
same,Potency,[7],inactive
same,Potency,[14],inactive
same,outcome,[8],inactive
same,Potency,[9],inactive
same,Potency,[10],inactive
c1ccc2c(Cc3c[nH]c4ccccc34)c[nH]c2c1,outcome,[3],inactive
CC1(C)CCC2=C(O1)c1ccccc1C(=O)C2=O,Potency,[17],1.58 µM (active)
same,Potency,[4],inactive
same,outcome,[6],inactive
Cc1cccc(C)c1OCC(C)N (stereo unspecified),outcome,[3],inactive
COc1cc(O)c2c(c1)C(=O)c1cc(C)cc(O)c1C2=O,outcome,[3],inactive
O=c1c(O)c(-c2ccc(O)cc2)oc2cc(O)cc(O)c12,Potency,[2],inactive
same,outcome,[13],inactive
same,Potency,[5],inactive
same,Potency,[7],inactive
same,Potency,[14],inactive
same,outcome,[8],inactive
same,Potency,[9],inactive
same,Potency,[10],inactive
same,Potency,[11],inactive
CC1=C(/C=C/C(C)=C/C=C/C(C)=C/C(=O)Nc2ccc(O)cc2)C(C)(C)CCC1,Potency,[17],10 µM (active)
same,Potency,[2],39.8 µM (active)
same,outcome,[12],inactive
same,outcome,[15],inactive
same,Potency,[4],inactive
same,Potency,[5],50.1 µM (active)
same,outcome,[6],inactive
same,Potency,[7],25.1 µM (active)
same,Potency,[14],31.6 µM (active)
same,Potency,[9],50.1 µM (active)
same,Potency,[10],50.1 µM (active)
same,Potency,[11],39.8 µM (active)
CC/C(=C(\c1ccccc1)c1ccc(OCCN(C)C)cc1)c1ccccc1,Potency,[17],10 µM (active)
same,outcome,[3],inactive
same,Potency,[4],inactive
same,outcome,[6],inactive
same,Potency,[7],31.6 µM (active)
same,Potency,[14],25.1 µM (active)
same,Potency,[11],50.1 µM (active)
COc1ccc(-c2coc3cc(O)ccc3c2=O)cc1,outcome,[3],inactive
CCn1cc(C(=O)O)c(=O)c2ccc(C)nc21,Potency,[2],inactive
same,outcome,[3],inactive
same,outcome,[13],inactive
same,Potency,[5],inactive
same,Potency,[7],inactive
same,Potency,[14],inactive
same,outcome,[8],inactive
same,Potency,[9],inactive
same,Potency,[10],inactive
same,Potency,[11],inactive
COc1ccc(C2Sc3ccccc3N(CCN(C)C)C(=O)C2OC(C)=O)cc1 (stereo unspecified),outcome,[3],inactive
COc1ccc(Cc2nccc3cc(OC)c(OC)cc23)cc1OC,Potency,[4],inactive
same,outcome,[6],inactive
CCCCCCCCCCCC1=C(O)C(=O)C=C(O)C1=O,outcome,[3],inactive
COc1ccc(-c2coc3cc(O)cc(O)c3c2=O)cc1,outcome,[3],inactive
C[C@]12CCC3c4ccc(O)cc4CCC3C1CCC2=O (stereo partly specified),outcome,[3],inactive
